Source: PubChem
Compounds with a hit are over-represented: about 7.4% of the library has one in this group of screens.
ERK AVP inh: qHTS Assay for Inhibitors of the ERK Signaling Pathway using a Homogeneous Screening Assay. HEK293-V1b, vasopressin-stimulated pERK AlphaScreen. Potency, µM (highest dose often 57.5 µM), for inactives: top-dose activity, negative = inhibition, usual class: inhibitors. 0.99% of 72,000 active. AID 995, 2007; further: on the % scale 0 is the no-effect control and ±100 the full control effect; nearly all actives have a fitted effect of over 55% in size
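Phosphorylated ERK1/2 detected via AlphaScreen bead proximity in lysates of V1b-expressing HEK293 cells given 25 nM vasopressin for 5 min after 30 min compound exposure (37 °C). AC50 from Hill equation; basal DMSO 0%, vasopressin 100%.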
TSHR agonist: qHTS Assay for Agonists of the Thyroid Stimulating Hormone Receptor. HEK293-CNG-TSHR cells (CNG channel as cAMP sensor), membrane potential dye, cAMP. Potency, µM (series often up to 57.1 µM), inactives show top-dose activation, most hits filed as activators. 0.48% of 73,000 active; active means well fitted activation curve with a large enough effect in the main read-out, with a control signal flat, not every such curve was filed as active; inconclusive means small, poorly fitted or top-dose-only effect, or a change in a side signal; inactive means no such curve, though single readings can be large or run the other way; % of control where 0% means no effect;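 further: the control signal comes from parental cells without the receptor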
Target sequence (P16473 whole entry, looked up): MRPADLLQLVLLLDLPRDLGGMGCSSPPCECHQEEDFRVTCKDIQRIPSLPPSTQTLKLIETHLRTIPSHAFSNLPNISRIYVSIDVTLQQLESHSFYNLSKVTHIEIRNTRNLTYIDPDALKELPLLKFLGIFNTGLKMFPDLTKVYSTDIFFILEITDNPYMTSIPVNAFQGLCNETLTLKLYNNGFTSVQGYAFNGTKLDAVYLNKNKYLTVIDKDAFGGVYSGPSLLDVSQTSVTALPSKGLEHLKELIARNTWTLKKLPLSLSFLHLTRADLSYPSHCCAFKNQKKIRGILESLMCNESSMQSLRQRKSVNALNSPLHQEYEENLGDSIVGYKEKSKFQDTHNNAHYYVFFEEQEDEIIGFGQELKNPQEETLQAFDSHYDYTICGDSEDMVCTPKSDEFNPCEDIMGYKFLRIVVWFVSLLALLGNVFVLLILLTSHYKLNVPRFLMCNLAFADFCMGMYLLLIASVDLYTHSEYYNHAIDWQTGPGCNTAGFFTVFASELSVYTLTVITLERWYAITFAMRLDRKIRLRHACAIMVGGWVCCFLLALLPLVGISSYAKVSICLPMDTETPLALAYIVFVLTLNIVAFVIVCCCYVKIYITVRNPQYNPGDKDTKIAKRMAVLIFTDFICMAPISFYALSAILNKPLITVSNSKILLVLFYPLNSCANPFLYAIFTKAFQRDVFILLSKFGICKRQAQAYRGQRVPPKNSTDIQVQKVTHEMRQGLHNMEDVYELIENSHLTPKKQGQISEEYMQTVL
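HEK 293 cells stably expressing TSHR and a modified CNG channel, with CNG-only parental cells as counterscreen, were preloaded 60 min at room temperature with membrane potential dye containing 100 uM RO 20-1724. Compound exposure was 30 min, and depolarization was read as fluorescence at 590 nm.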
Tau filament bind: qHTS Assay for Tau Filament Binding. 2% of 71,000 active. recombinant tau filaments, thioflavin S fluorescence, 15 h; filaments grown with octadecylsulfate alongside compound. Potency, µM (series often up to 57.1 µM), for the others: at the top dose activity change, negative = inhibition. AID 596, 2007;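 further: on the % scale 0 is the no-effect control and ±100 the full control effect; actives lower thioflavin S fluorescence by blocking filaments or displacing dye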
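His-tagged recombinant human tau (exons 2, 3, 10; 1 uM final) fibrillized with 30 uM sodium octadecylsulfate, 15 h at 37 C, in pH 7.4 HEPES buffer with 10 uM thioflavine S and 5 mM DTT. Reduced ThS fluorescence (450/510 nm) marks activity.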
CRE-bla Fsk: Cell signaling CRE-BLA (Fsk stim) | CHO CRE-bla reporter (cAMP response element driving beta-lactamase), forskolin EC10, beta-lactamase ratio | Potency, µM (doses to about 38.2 µM), for inactives: at the highest dose activity change, negative = inhibition, usual class: activators | AID 662, 2007 | 2.5% of 71,000 active; active means well fitted activation curve with a large enough effect in the signal ratio, with a control signal flat, not every such curve was filed as active; inconclusive means small, poorly fitted or top-dose-only effect, or effect the other way, or a change in a side signal; the % refers to the signal ratio; further: % of control where 0% means no effect
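AC50 values, positive or negative, reflect shifts in EC10 NKH 477-induced CRE-bla reporter activity in CHO cells. Incubation lasted 3 h at 37 °C before CCF4 substrate (2 h, room temperature) and ratiometric 460/530 nm reading.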
HEK293 cAMP cs: qHTS Assay for Agonists of the Thyroid Stimulating Hormone Receptor: Activators of Intracellular cAMP Concentrations in Parental HEK 293 | parental HEK293 CNG cAMP sensor, membrane potential fluorescence | Potency, µM (series often up to 57.1 µM), for inactives: at the highest dose activation, actives largely listed as activators | 2.5% of 73,000 active | AID 938, 2007; further: % of control where 0% means no effect; nearly all actives have a fitted effect of over 55% in size
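Parental HEK 293 cells stably expressing a cAMP-gated CNG channel were loaded with membrane potential dye containing 100 uM RO 20-1724 for 60 min. Compound added for 30 min; depolarization read as fluorescence intensity at 590 nm.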
* = called active by the depositor; ? = inconclusive; / = no result given; [ ] = dose if it differs, or a comment. Unless noted, the call rests on the fitted dose curve; in most records, active means well fitted curve in the direction sought with a large enough effect; inconclusive means small, poorly fitted or top-dose-only effect, or another doubt; inactive means no such curve, though single readings can be large; an effect the other way counts as inactive or inconclusive. Potency means the concentration at half of the fitted maximal effect.

SMILES | ERK AVP inh | TSHR agonist | Tau filament bind | CRE-bla Fsk | HEK293 cAMP cs
CCOC(=O)N1CCC(Nc2c(Nc3ccc(C)c(C)c3)c(=O)c2=O)CC1 | 13% | -1%[11.4 µM] | 20µM* | ? | 13%
CCc1cccc2c(-c3ccccc3)c3c(nc12)OCC3 | 2% | ? | 23% | ? | ?
O=C(Nc1ccccc1)OC[C@H](CN1CCCCC1)OC(=O)Nc1ccccc1 | -1%[25.7 µM] | -14%[25.6 µM] | -9%[25.6 µM] | -18%[17.1 µM] | 3%[25.6 µM]
Cc1cc(C)c2c(=O)[nH]c(SCC(=O)Nc3ccccc3)nc2n1 | 30% | / | -1% | 5µM* | 22%
Cc1cc(NS(=O)(=O)c2ccc(NC(=O)Cc3cccs3)cc2)no1 | -22% | -1% | 19% | -7% | 1%
CN(C)CCNC(=O)c1cc2c(=O)n(C)c3ccccc3c2n1C | 2% | 16% | 83% | ? | 9%
O=C(Nc1ccc(Nc2ccc3c(c2)C(=O)c2ccccc2C3=O)c2c1C(=O)c1ccccc1C2=O)c1ccccc1 | -9%[11.5 µM] | -45%[11.4 µM] | 4µM* | 3%[7.6 µM] | 0%[11.4 µM]
COc1ccc(-n2ccnc2SCC(=O)Nc2ccccc2)cc1 | 18% | ? | 4% | -3% | 3.2µM*
CCOC(=O)c1[nH]c(COC(=O)CCCOc2ccccc2)c(C(=O)OCC)c1C | 5% | ? | -10% | 13µM* | ?
Cc1cccn2c(=O)c3cc(C(=O)NCC4CCCO4)n(C)c3nc12 (configuration not stated) | 20% | 3% | 16% | ? | 13%
CC(=O)OC[C@@H]1O[C@@H](O/N=C2/C[C@@H](O)[C@@H](O)[C@@H]3[C@@H]4C(=O)N([C@@H](C)c5ccccc5)C(=O)[C@H]4CC[C@H]23)[C@H](OC(C)=O)[C@H](OC(C)=O)[C@@H]1OC(C)=O | -6%[11.5 µM] | -7%[11.4 µM] | / | / | 3%[11.4 µM]
COC(=O)[C@@]1(Cc2ccc(OC)cc2)[C@H]2c3cc(C(=O)N4CCCC4)n(Cc4ccc(Cl)c(C(F)(F)F)c4)c3C[C@H]2CN1C(=O)c1ccccc1 | 14% | ? | 0% | 1% | ?
CC1CCN(CC(=O)Nc2sc3c(c2C#N)CCC3)CC1 | 1% | ? | 22% | -1% | 7.9µM*
Cc1cnc(NC(=O)c2ccc(-c3nc4ccccc4s3)o2)s1 | 20µM* | 14% | ? | ? | 12%
Cc1c(C)c2cc(Cl)c(O)c(CN(C)C)c2oc1=O | -6% | -2% | 16% | 10µM* | 5%
CNc1cc(-c2ccccc2C(F)(F)F)ncn1 | 2% | 1% | -5% | -7% | 8%
COC(=O)C/C=C\[C@@H](C)[C@@H](/C=N\OC[C@@H](C)[C@H](OCc1ccccc1)C(C)C)NS(=O)(=O)c1ccc(C)cc1 | 10%[11.5 µM] | 5%[11.4 µM] | / | / | -3%[11.4 µM]
CCn1c(=O)c2c(n3cnnc13)-c1ccccc1CC21CCCCC1 | ? | 13% | 20% | 3.2µM* | 0%
CCN1CCN(c2c(Cl)cccc2NC(=O)c2ccco2)CC1 | -17% | 8% | -10% | 12% | 2%
OC1(c2cccc(C(F)(F)F)c2)CCN(c2ncnc3c2[nH]c2ccc(F)cc23)CC1 | 25µM* | -5% | 124% | ? | -3%
CCn1c(C(=O)N2CCCC(C(=O)NCCCc3ccccc3)C2)cc2sccc21 (configuration not stated) | 16µM* | ? | -10% | -11% | ?
CCn1c2ccccc2c2nnc(SCCCn3c(=O)[nH]c4ccccc43)nc21 | ? | 8%[11.4 µM] | 149%[11.4 µM] | ? | 6%[11.4 µM]
CC(C)c1ccc(CNc2ccc(N3CCOCC3)cc2)cc1 | ? | -17% | 25µM* | 6% | -10%
COc1ccc(C(=O)[C@H](Br)[C@H](Br)C(=O)O)cc1 | -18%[11.5 µM] | 10%[11.4 µM] | -2%[11.4 µM] | -8%[7.6 µM] | 3%[11.4 µM]
COCCN(CCOC)S(=O)(=O)c1ccc(C(=O)Nc2nc(C)c(C(C)=O)s2)cc1 | 1% | -1% | -9% | 10% | 5%
CCC(C)(C)NC(=O)C(c1cccn1C)N(C(=O)Cn1nnc2ccccc21)c1ccccc1OC (configuration not stated) | -3% | ? | -2% | -4% | ?
